Shown are actives, neighbours in structure and some others; about 12% of the full set was active somewhere.
L major viab = reduces viability of Leishmania major promastigotes. resazurin fluorescence viability. inhibition, % at 10 µM. 200,000 compounds, 9% hits; in the data active means inhibition above about 50%;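 further: promastigotes grown with compound for 44 hours at 28 °C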
Cl transport mod = modulators of human KCC2 chloride dependent transport | Q9H2X9 | KCC2 cells, thallium flux FluoZin-2 fluorescence | B-score of Tl+ flux slope (higher = more flux/activation; lower = inhibition) at 10 µM | 190,000 compounds, 2.2% hits | AID 1456;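 active means thallium flux slope and its plate-corrected score both differing from the plate sample mean at a set confidence after two filtering rounds, in either direction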;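 further: slope of fluorescence scaled to starting intensity during 10 to 20 s after thallium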
Target sequence (Q9H2X9 whole entry, looked up): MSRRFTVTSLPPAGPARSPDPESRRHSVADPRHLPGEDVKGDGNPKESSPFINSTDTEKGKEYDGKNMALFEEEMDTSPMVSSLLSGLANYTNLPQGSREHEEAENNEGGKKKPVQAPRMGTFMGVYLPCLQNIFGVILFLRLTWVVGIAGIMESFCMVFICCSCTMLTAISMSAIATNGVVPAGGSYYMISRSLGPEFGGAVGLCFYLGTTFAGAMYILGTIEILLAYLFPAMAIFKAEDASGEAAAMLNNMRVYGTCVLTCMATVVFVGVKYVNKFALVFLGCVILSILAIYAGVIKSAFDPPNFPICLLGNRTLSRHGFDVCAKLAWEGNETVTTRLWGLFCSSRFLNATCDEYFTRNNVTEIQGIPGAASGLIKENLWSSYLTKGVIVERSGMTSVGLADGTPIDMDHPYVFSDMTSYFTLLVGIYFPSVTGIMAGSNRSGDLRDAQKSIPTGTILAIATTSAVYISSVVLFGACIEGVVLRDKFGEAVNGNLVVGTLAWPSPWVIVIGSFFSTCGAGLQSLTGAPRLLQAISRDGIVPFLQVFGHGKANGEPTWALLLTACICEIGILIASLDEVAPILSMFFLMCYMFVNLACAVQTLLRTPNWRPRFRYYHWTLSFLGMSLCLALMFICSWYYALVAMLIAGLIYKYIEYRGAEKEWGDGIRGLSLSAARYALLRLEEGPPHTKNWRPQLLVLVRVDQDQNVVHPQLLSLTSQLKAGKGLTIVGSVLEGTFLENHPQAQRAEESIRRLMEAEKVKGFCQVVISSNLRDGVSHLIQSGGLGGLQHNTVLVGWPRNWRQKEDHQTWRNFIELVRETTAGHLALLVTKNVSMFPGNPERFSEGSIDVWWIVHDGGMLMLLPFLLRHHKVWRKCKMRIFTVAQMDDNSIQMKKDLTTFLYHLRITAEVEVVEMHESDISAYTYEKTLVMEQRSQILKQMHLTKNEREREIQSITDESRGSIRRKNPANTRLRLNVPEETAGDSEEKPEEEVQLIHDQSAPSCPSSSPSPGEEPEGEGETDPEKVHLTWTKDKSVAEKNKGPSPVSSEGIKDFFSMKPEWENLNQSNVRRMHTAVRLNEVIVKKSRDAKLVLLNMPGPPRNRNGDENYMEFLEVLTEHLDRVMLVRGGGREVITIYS
Calpain2 inh = calpain II (pig) inhibition | purified calpain II, fluorogenic peptide substrate, 30 min | inhibition, % at 16 µM | 220,000 compounds, 0.37% hits | AID 1236;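 active means inhibition above about 50%, limit read from the data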
WT yeast gro inh = growth inhibition of WT yeast, mitochondrial fusion screen | mitochondrial fusion phenotypic screen, WT strain | inhibition, % at 10 µM | 190,000 compounds, 2.1% hits; in the data active means inhibition above about 58%; tested in S. cerevisiae
ROMK primary = modulates human ROMK potassium channel activity; Tet-inducible ROMK, thallium flux fluorescence; actives lie on both sides; AID 1918; 130,000 compounds, 2% hits; B-score at 10 µM;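 active means signal ratio slope over the read window, or its plate-corrected B-score, at least 3 SD from the plate mean, either direction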;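 further: B-score of the F/F0 ratio slope over 7 to 12 s after thallium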
ROMK retest = human ROMK channel modulation, retest confirmation; ROMK thallium flux, fluorescence ratio; active compounds read low; normalized thallium flux (F/F0 slope) at 10 µM; AID 1917; 3,000 compounds, 54% hits; shares compounds with ROMK primary;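 active means Flux at 10 µM at least 3 SD below or above vehicle control mean in one or both replicates; inconclusive means no clear call, values can overlap the other calls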
Numbers without * were called inactive; i = inactive; ? = inconclusive; / = not tested or not shown.

SMILES | L major viab | Cl transport mod | Calpain2 inh | WT yeast gro inh | ROMK primary | ROMK retest
O=C(c1cnsn1)N1CCC(CO)(Cc2cccc(F)c2)CC1 | -4 | / | -18 | 11 | / | /
Cc1ccc(N2C(=O)[C@@H]3[C@H](C2=O)[C@H]2C=C(C(=O)c4ccccc4)C=CN2[C@@H]3C(=O)c2ccc(Cl)cc2)cc1 | -1 | 0.25 | -61 | 10 | / | 0.077
Cc1ccc(S(=O)(=O)NN2C(=O)/C(=C/c3cccn3C)SC2=S)cc1 | -2 | -0.88 | 19 | 51 | -0.84 | /
O=C(NNC1=C(C(=O)C(F)(F)F)CCC1)c1cccc(Cl)c1 | 21 | / | -5 | 7 | 5.8* | 0.089
COc1ccc2c(c1)Cc1sc(NC(=O)c3cccs3)nc1-2 | 21 | -1.4 | -63 | 1 | -4.1* | 0.076
CCCn1c(=O)c2c(C(=O)OCC)cc(-c3ccco3)nc2n(CCC)c1=O | 6 | -2.1 | i | -5 | -3.8* | 0.064*
C/C(CC(=O)Nc1ccc([N+](=O)[O-])cc1)=N/NC(=O)C1CC12CCC2 (centres undefined) | 4 | -0.3 | -15 | -4 | 0.57 | /
CCN(CC)CCCNc1cc(C)nc2cc(-c3cccs3)nn12 | 25 | -0.076 | -121 | 4 | / | /
CCOC(=O)Nc1nc(-c2ccccc2)c(C(=O)c2ccc(Cl)cc2)s1 | 4 | 0.55 | 9 | 59* | 3.2* | 0.083
O=C(N/N=C/C(Br)=C/c1ccccc1)c1ccncc1 | / | 1.9 | 24 | / | / | /
O=C(c1ccccc1)c1ccc(OCC(=O)N2CCOCC2)cc1 | -8 | 0.65 | -6 | -25 | -0.45 | /
O=C(COc1cccnc1[N+](=O)[O-])Nc1cc(S(=O)(=O)N2CCCCC2)ccc1Cl | / | -0.28 | -14 | / | / | /
OCCN(CC(O)Cn1ccc2ccccc21)CC(O)Cn1ccc2ccccc21 (centres undefined) | 36 | / | -59 | 4 | -4.8* | 0.056*
CCOC(=O)c1sc2nc(COC(=O)c3c(F)cccc3F)[nH]c(=O)c2c1C | 6 | 1.1 | -86 | 11 | -2.4* | 0.09
CC1(C(=O)NCc2ccccc2)Oc2ccccc2NC1=O (centres undefined) | 0 | -0.1 | -30 | -5 | 0.63 | /
CCN(CC)C(=O)c1ccc(-c2ccccc2)cc1 | -10 | -0.72 | -1 | -1 | -0.9 | /
CCOCCCNC(=O)CN1C(=O)/C(=C\c2ccc(C)cc2)Sc2ccccc21 | 33 | -4.1 | -16 | 22 | -1.7 | /
O=C(c1ccc(F)cc1)N1CCN2C(=O)c3ccccc3C12c1ccccc1 (centres undefined) | / | -0.35 | -2 | / | -0.31 | /
CC(C)(C)C1CC=C2C(C#N)=C(N)C(C#N)(C#N)C(c3cccs3)C2C1 (centres undefined) | 33 | 0.51 | / | / | -3* | 0.055*
CC1(C)Cc2ccccc2C(CSc2ccccc2C(=O)O)=N1 | -2 | 0.69 | -1 | 16 | 0.24 | /
O=C(Cc1ccc(-n2cccc2)cc1)NCc1cccs1 | -2 | / | -10 | -8 | 3.4* | ?
C=CCc1ccc(OCCCOc2ccc(C(=O)O)cc2)c(OC)c1 | 5 | -0.44 | 3 | -11 | 0.13 | /
CCSc1nnc(NC(=O)NC(CC)(C(F)(F)F)C(F)(F)F)s1 | 31 | / | 19 | 40 | -4* | 0.058*
ClC1(Cl)CC1CSc1nc2ccccc2[nH]1 (centres undefined) | 7 | -1.3 | 0 | 11 | -4.3* | 0.085
CN(C(=O)COC(=O)c1sc2ccccc2c1Cl)C1CCCCC1 | -11 | -0.047 | 24 | 54 | 0.21 | /
SMILES | L major viab | Cl transport mod | Calpain2 inh | WT yeast gro inh | ROMK primary | ROMK retest
CCCS(=O)(=O)c1c(S(=O)(=O)CCC)c2c(C)cccn2c1C(=O)OC | -4 | 0.15 | -66 | -9 | / | /
O=C(c1ccc2c(c1)N(Cc1ccccc1)C(=O)c1ccccc1S2)N1CCCC1 | 8 | -2 | -24 | 2 | / | 0.061*
Cc1cc(C)c2[nH]c(=O)c(CN(Cc3ccc4c(c3)OCO4)Cc3nnnn3C3CCCC3)cc2c1 | 88* | -0.088 | -72 | 35 | -3.2* | ?
O=C1c2cccc3c(N4CCCCC4)ccc(c23)C(=O)N1c1ccccc1O | 6 | / | -36 | -15 | -5.2* | 0.051*
Nc1ccc2c(c1)C(=O)C(=O)c1ccccc1-2 | 100* | 0.56 | 5 | 97* | -5.6* | 0.037*
CCc1cc(/C(Cc2csc(C)n2)=N/O)c(O)cc1O | 3 | -0.77 | 13 | -28 | -3.3* | 0.067*
Cc1onc(-c2ccccc2)c1C(=O)NCC(O)c1ccccc1 (centres undefined) | / | -1.4 | -10 | / | / | /
COc1ccc(CCC(=O)Nc2nc3c(s2)CN(C)CC3)cc1OC | 4 | / | -1 | -13 | 0.46 | /
CCCC(=O)Nc1sc2c(c1C#N)CCCC2 | 11 | 0.91 | -8 | 7 | -0.17 | /
COc1cccc(C(=O)Nc2cc(C)c3c(=O)oc4ccccc4c3n2)c1 | / | 0.76 | -17 | 8 | / | /
COc1ccc(CCNC(=O)CN(c2cccc([N+](=O)[O-])c2)S(C)(=O)=O)cc1OC | 5 | 0.047 | 2 | 15 | -0.047 | 0.082
O=c1[nH]ncc(N2CCCCCC2)c1Cl | -5 | -0.093 | -16 | 23 | 0.018 | /
COCCn1c(SCC(=O)N2CCCc3ccccc32)nc2c(c1=O)SC(C)C2 (centres undefined) | -1 | 0.7 | 13 | -23 | / | /
O=C(O)c1ccc(CS(=O)(=O)c2cccc(C(F)(F)F)c2)o1 | -4 | 0.52 | 15 | -20 | / | 0.078
CC(C)c1ccc(/C=C(\c2nc3ccccc3[nH]2)S(=O)(=O)c2ccccc2)cc1 | 100* | -0.37 | -30 | 9 | -3.7* | 0.06*
CCC1(CC)NC(=O)N(CC(=O)OCC(=O)Nc2sccc2C#N)C1=O | 3 | -0.38 | -4 | 5 | 0.58 | /
CN(C)c1ccc2c(c1)OC(N)=C(C#N)C2c1cccc(F)c1 (centres undefined) | 6 | -1.2 | 40 | 7 | / | 0.064*
c1coc(CNc2ncnc3c2oc2ccccc23)c1 | 20 | / | -7 | -30 | -3.5* | 0.061*
O=C(NCc1cccnc1)C1CCC(CNS(=O)(=O)c2cccc3nsnc23)CC1 (centres undefined) | / | -0.86 | 26 | / | 0.55 | /
CCCc1nc(SCC(=O)N2CCCc3ccccc32)c2c(=O)n(C)c(=O)n(C)c2n1 | 42 | -1.1 | 62* | 73* | / | 0.057*
CC1(C)NC(=O)N(CC(O)COc2ccc(-c3ccc(C#N)cc3)cc2)C1=O (centres undefined) | 0 | / | -101 | 6 | 19* | 0.077
OC(COCc1ccc(Cl)cc1)CN1CCN(CC(O)COCc2ccc(Cl)cc2)CC1 (centres undefined) | 100* | -0.0016 | 1 | 58* | -3* | 0.054*
C/C(O)=C\c1nc2ccccc2oc1=O | 65* | 0.94 | 2 | 34 | / | 0.074
CC1CCN(CCC(=O)Nc2ccc(Cl)cc2)CC1 | 4 | 1.2 | -12 | -26 | -0.38 | /
COc1ccc(C(C[N+](=O)[O-])C2(c3ccc(OC)c(OC)c3)C(=O)c3ccccc3C2=O)cc1 (centres undefined) | 100* | 0.19 | 1 | 23 | -5.1* | ?
O=C(CN(Cc1ccccc1)S(=O)(=O)c1ccc2c(c1)OCCO2)N/N=C/c1ccc(F)cc1 | 8 | -0.52 | -32 | 32 | -1.2 | /

Source: PubChem
